# Compound activity deposited in PubChem by Broad Institute.
# A selection: hits, their analogues and other compounds. The true share with any hit is near 2.7%.
# Wnt bcat act: activates Wnt/beta-catenin signaling in a reporter cell assay; activator, plate reader; activation, % at 9.35 µM; 1.2% of 300,000 active; in the data active = activation above about 30%, passing the limit was not always enough; inconclusive = no clear call, values can overlap the other calls;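 note: 0% = neutral control wells and 100% = positive control wells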
# MITF act: MITF TRPM1 promoter activation in melanoma cells | SK-MEL-5 TRPM1-promoter luciferase, 24 h; % of positive control, neutral wells = 0 | activation, % at 12.5 µM | 0.75% of 300,000 active;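 active = mean activation of at least 80% with every replicate also reaching 80%; inconclusive = mean reaches 80% but some replicate falls short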;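 note: 0% = neutral control wells and 100% = parthenolide positive control wells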
# GSIS activator: GLuc luminescence reporter in INS-1E cells, primary screen for activators of glucose-dependent secretion of insulin; INS-1E GLuc reporter insulin secretion, 2-3 h; activation, % at 16.6 µM; 0.61% of 370,000 active; AID 743287;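 active = lowest replicate activation of at least 40%, so every replicate reaches that level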;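 note: 0% = median of neutral control wells and 100% = median of IBMX positive control wells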
# CFTR F508del cor: CFTR F508del correction in bronchial cells; activity (quench increase), % at 7.58 µM; 0.36% of 350,000 active; CFBE cells, YFP halide quenching; stimulated with forskolin plus potentiator P3; % fluorescence drop versus neutral controls;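 active = mean added fluorescence quench of at least 8% versus neutral control, with both replicates also reaching 8%; inconclusive = only one of the mean or replicate conditions met; inactive = mean below 8% and not both replicates reaching 8%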;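 note: cells transiently co-express mutant CFTR-F508del with the halide-sensitive YFP; corrector assay measuring rescue of mutant channel to the surface after 24 h compound exposure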
# HIV Env fusion: HIV envelope-mediated fusion inhibition | inhibition, % at 12.3 µM | HeLa-JRFL Env/CEM21 cell fusion, luciferase | AID 651610 | 1.1% of 360,000 active;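 active = mean replicate inhibition score of at least 50 and every replicate individually at or above 50; inconclusive = only one of the two criteria met; inactive = mean below 50 and not all replicates reaching 50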;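 note: 0% = plate neutral controls and 100% = maraviroc near 300 nM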
# Numbers without * were called inactive; ? = inconclusive; nt = not tested or not shown; [ ] = another dose, or the depositor's remark.
SMILES,Wnt bcat act,MITF act,GSIS activator,CFTR F508del cor,HIV Env fusion
O=C(NCCCN1CCCCCC1)c1ccc2c(Cl)c3c(nc2c1)CCCC3,-2.4,0.6,8.5,-0.9,8.6
Cc1ccccc1-n1nc2c(c1NC(=O)c1cc3ccccc3oc1=O)CS(=O)C2 (stereo not given),nt,5.1,nt,nt,nt
Cc1cccc(Nc2nnc(SCC(=O)NC(=O)Nc3ccc4c(c3)OCCO4)s2)c1,nt,4.6,0.7,nt,9.5
Cc1ccc(S(=O)(=O)N(C)C[C@@H]2Oc3cc(Br)ccc3S(=O)(=O)N([C@H](C)CO)C[C@@H]2C)cc1,nt,nt,-10.0,0.9,62.6*[16.7 µM]
COc1ccc(-c2csc3ncnc(Sc4nnnn4C)c23)cc1,2.0,-3.3,12.5,-8.6,42.2
Cc1cccc(N=c2oc3cc(O)ccc3cc2C(N)=O)c1,40.1*,41.3,nt,nt,-11.2
Cc1ccc(CN2C(=O)CSC2c2cccnc2)cc1 (stereo not given),-2.9,-2.9,nt,-0.5,8.4
Nc1nonc1C(=O)N/N=C/c1ccc(Br)o1,-1.5,nt,7.6,-0.1,11.5
O=C(Nc1ccccc1Br)c1cc(=O)c2ccccc2o1,-0.4,152.5*,29.0,-0.7,-24.5
COc1ccc2nc(N/C(N)=N/S(C)(=O)=O)nc(C)c2c1,14.7,-3.0,5.6,-2.4,60.7*
C(=N\Nc1nc2ccccc2[nH]1)/c1ccncc1,6.2,14.2,-11.5,1.2,7.3
CCOC(=O)CSc1nc2cc3c(cc2cc1C#N)OCO3,nt,90.5*,nt,nt,-381.4
O=[N+]([O-])c1ccccc1N=Nc1c(O)[nH]c2ccc(F)cc12,31.3*,24.5,21.0,-1.2,-73.2
COCC(=O)N1[C@@H](CO)[C@@H](c2ccccc2)C12CN(C(=O)Nc1ccccc1F)C2,nt,nt,-0.9,-2.1,nt
Cc1cnc(NC(=O)COc2ccc3c(c2)CCC3)s1,43.1*,40.0,-8.9,-1.3,-318.9
Cc1ccc2nc(-c3ccc(NC(=O)COCC(=O)O)cc3)sc2c1,38.2*,nt,-3.1,-3.3,-15.8
O=C(NC1CCCCC1)C(c1ccc(F)cc1)N(Cc1ccccc1)C(=O)CN1C(=O)c2ccccc2S1(=O)=O (stereo not given),-0.3,-4.3,111.4*,nt,-21.9
O=C(NC1CCCCC1)c1cc(C2CC2)nn1-c1ccccc1,-1.6,-8.7,-27.4,22.5*,nt
CN(CC(=O)NCC(=O)Nc1ccc(F)cc1)CC(=O)Nc1ccc(Cl)c(C(F)(F)F)c1,-1.1,-4.0,-74.2,-0.8,nt
Brc1ccsc1/C=N/Nc1ccccc1,41.2*,nt,nt,-0.3,-31.8
COc1ccc(-n2cnc3sccc3c2=O)cc1,4.8,3.2,29.5,-1.6,5.1
Cc1ccc(C(=O)CSc2nc3cc(S(=O)(=O)N4CCOCC4)ccc3o2)cc1,-0.2,-6.1,nt,nt,-43.3
CCCNC(=O)N(C)C[C@@H]1Oc2ncc(C#CC3(O)CCCC3)cc2C(=O)N([C@H](C)CO)C[C@H]1C,nt,nt,-7.2,1.4,-7.5[16.7 µM]
Cc1ccc2c(c1)c1c(n2C)-c2[nH]ncc2CC1,40.6*,nt,nt,nt,-29.5
COc1ccccc1C#Cc1ccc2c(c1)O[C@@H](CN(C)Cc1ccncc1)[C@H](C)CN([C@H](C)CO)S2(=O)=O,nt,nt,-28.8,2.0,52.3*[16.7 µM]
SMILES,Wnt bcat act,MITF act,GSIS activator,CFTR F508del cor,HIV Env fusion
O=C(C[C@H]1C[C@H]2c3cc(NC(=O)Nc4ccccc4)ccc3O[C@H]2[C@H](CO)O1)NCc1cccnc1,nt,nt,8.3,0.4,8.3[16.7 µM]
COc1cccc(CN(C)C[C@@H]2OCc3cnnn3CCCC(=O)N([C@@H](C)CO)C[C@@H]2C)c1,nt,nt,0.0,1.4,-11.5[16.7 µM]
COc1ccc(-c2noc(CCC(=O)Nc3cccnc3)n2)cc1OC,-0.5,15.0,65.7*,nt,nt
CO[C@@H]1CN(C)C(=O)c2ccc(NC(C)=O)cc2OC[C@H](C)N(C(=O)c2ccncc2)C[C@@H]1C,nt,nt,-4.8,2.3,nt
Cc1cc(=O)n2ccsc2n1,-0.5,6.2,47.4*,1.7,11.4
CC(=NC1CC1)C1=C(O)c2ccccc2C1=O,-2.0,97.7*,nt,nt,-46.0
NC(CCc1ccccc1)c1csc(Nc2ccccn2)n1 (stereo not given),0.9,nt,-1.6,4.9,84.8*
O=C1C(Cl)=C(N2CCCCCC2)C(=O)N1c1ccc(Br)cc1,2.5,nt,2.6,-2.2,-5.5
CC(C)C[C@@]12C(=O)N(c3cccc(F)c3)C(=O)N1[C@H](c1ccc(F)cc1)[C@@H]1C(=O)N(C3CCCCC3)C(=O)[C@@H]12,2.4,0.5,3.9,1.6,9.3
C[C@H]1CN([C@@H](C)CO)C(=O)Cc2cc(NC(=O)Nc3ccc4c(c3)OCO4)ccc2O[C@H]1CN(C)S(=O)(=O)c1cccs1,nt,nt,-41.1,0.1,92.2*[16.7 µM]
CCC(=O)N(C)C[C@@H]1Oc2ncc(C#CC(C)(C)O)cc2C(=O)N([C@H](C)CO)C[C@H]1C,nt,nt,13.4,0.6,-10.6[16.7 µM]
C/C(=N\N(C)C)C1=C(O)c2ccccc2C1=O,12.7,12.8,16.0,nt,-26.9
CCCCn1c(CN2CCN(c3cccc(Cl)c3)CC2)nc2c1c(=O)[nH]c(=O)n2C,-9.3,-26.4,nt,13.7*,nt
C[C@H]1CN([C@@H](C)CO)C(=O)c2cc(NC(=O)C3CC3)ccc2O[C@H]1CN(C)Cc1ccc(-c2ccccc2)cc1,nt,nt,-17.4,-0.5,nt
O=C(C[C@H]1C[C@@H]2c3cc(NC(=O)Nc4ccccc4)ccc3O[C@@H]2[C@@H](CO)O1)NCc1ccccc1,nt,nt,0.2,1.0,-16.2[16.7 µM]
CN(C)C(=O)[C@@H]1[C@@H](CO)[C@@H]2Cn3c(cccc3=O)[C@@H]2N1CC1CCCC1,nt,nt,11.2,-0.2,nt
CNC[C@@H]1Oc2c(NC(=O)Nc3ccc4c(c3)OCO4)cccc2C(=O)N([C@H](C)CO)C[C@H]1C,nt,nt,5.7,-0.3,-4.2[16.7 µM]
CO[C@@H]1CC[C@@H]2CCN(C)C(=O)CCCN(C)C(=O)c3cccc(C#N)c3OC[C@H]1O2,nt,nt,-1.2,nt,11.4[16.7 µM]
COc1ccc(NC(=O)c2ccc(-c3ccccc3Cl)o2)cc1,24.0,115.8*,-0.2,-1.6,-0.3
O=C(/C=C/c1c(Cl)cccc1Cl)Nc1ccncc1,10.1,88.5*,nt,nt,-74.8
O=C(Nc1ccc(Cl)cn1)c1cccc2ccccc12,-0.8,nt,-7.9,13.3*,-70.1
O=C(C[C@@H]1CC[C@H]2[C@@H](COC[C@@H](O)CN2S(=O)(=O)c2ccc(F)cc2)O1)NCC1CCCCC1,nt,nt,10.0,0.3,-1.5[16.7 µM]
Cc1cc(C)c(NN=c2c(=O)c3ccccc3c2=O)c(C)c1,21.0,116.0*,nt,nt,-42.1
COc1cccc(S(=O)(=O)N(C)C[C@@H]2OCc3ccccc3-c3c(n(C)c4ccccc34)C(=O)N([C@H](C)CO)C[C@@H]2C)c1,nt,nt,0.9,1.9,55.3*[16.7 µM]
COc1ccc(C2/C=C\CN(C(=O)C3CC3)[C@H](Cc3ccccc3)C(=O)N2Cc2ccc(F)cc2)cc1 (stereo not given in full),nt,-1.6,nt,nt,nt
Cc1ccc(C2C(C#N)=C(N)Oc3nc(-c4ccccc4)[nH]c32)o1 (stereo not given),nt,-1.9,nt,nt,nt
COc1cccc(-c2cnc3c(c2)C(=O)N([C@H](C)CO)C[C@H](C)[C@H](CN(C)C(=O)NC2CCCC2)O3)c1,nt,nt,-13.4,-0.9,-15.0[16.7 µM]
